Measured values taken from PubChem BioAssay AID1159580 (chemical genetic matrix, 2015).
Where “and” joins values, the source holds several entries; their conditions need not be identical. Equal values may be shown once. In all, about 5,500 compounds went through this assay and about 2,000 (36%) were called active. Another 18% or so got no clear call; they are omitted. Cut-off read from the data, not from the text of the source: active = normalized growth mostly below about 0.91 (no sharp cut-off); inconclusive = no clear call, values can overlap the other calls; inactive = mostly above about 0.92. The list shows a part of the results.

Assay: chemical genetic growth profiling, strain panel (AID 1159580);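 note: tested at 20 µM; growth read once vehicle control cultures reached saturation at 30 °C; 1 = growth at the plate median or of vehicle wells; lower values mean less growth of the strain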
Settings: S. cerevisiae deletion strains, growth OD

Measured: normalized growth

C[C@H](N)[C@H](O)c1ccc(O)c(O)c1
inactive: locus YAL013W, strain DEP1, hits give low values 1 | locus YAL021C, strain ccr4, hits give low values 1.01 | locus YAL026C, strain drs2, hits give low values 1.01 | locus YAL030W, strain snc1, hits give low values 1 | locus YBL061C, strain skt5, hits give low values 1.01 | locus YBR009C, strain hhf1, hits give low values 0.997 | locus YBR021W, strain FUR4, hits give low values 0.991 | locus YBR023C, strain chs3, hits give low values 0.999 | locus YBR171W, strain sec66, hits give low values 0.991 | locus YBR229C, strain ROT2, hits give low values 0.991 | locus YBR231C, strain swc5, hits give low values 0.982 | locus YBR279W, strain paf1, hits give low values 1.02 | locus YCL011C, strain gbp2, hits give low values 1.01 | locus YCL016C, strain dcc1, hits give low values 0.987 | locus YCL029C, strain bik1, hits give low values 0.993 | locus YCL061C, strain MRC1, hits give low values 1 | locus YCL069W, strain vba3, hits give low values 1.01 | locus YCR088W, strain abp1, hits give low values 1 | locus YDL005C, strain med2, hits give low values 0.996 | locus YDL035C, strain GPR1, hits give low values 1 | locus YDL040C, strain nat1, hits give low values 1 | locus YDL074C, strain BRE1, hits give low values 0.983 | locus YDL101C, strain DUN1, hits give low values 0.992 | locus YDL185W, strain tfp1, hits give low values 0.982 | locus YDL192W, strain arf1, hits give low values 0.979 | locus YDR001C, strain nth1, hits give low values 1.01 | locus YDR069C, strain doa4, hits give low values 1.01 | locus YDR101C, strain arx1, hits give low values 1.01 | locus YDR137W, strain rgp1, hits give low values 1 | locus YDR159W, strain sac3, hits give low values 1.01 | locus YDR162C, strain NBP2, hits give low values 0.999 | locus YDR195W, strain ref2 0.991 | locus YDR297W, strain sur2, hits give low values 1.01 | locus YDR318W, strain mcm21, hits give low values 0.98 | locus YDR334W, strain swr1, hits give low values 0.997 | locus YDR335W, strain msn5, hits give low values 1.01 | locus YDR388W, hits give low values 0.992 | locus YDR392W, strain spt3, hits give low values 0.926 | locus YDR502C, strain sam2, hits give low values 0.99 | locus YEL003W, strain gim4, hits give low values 1.01 | locus YEL037C, strain rad23, hits give low values 1 | locus YEL061C, strain CIN8 (second series), hits give low values 1.01 | locus YEL061C, strain CIN8, hits give low values 1 | locus YER015W, strain faa2, hits give low values 1 | locus YER016W, strain bim1, hits give low values 1.01 | locus YER110C, hits give low values 0.97 | locus YER111C, strain swi4, hits give low values 1 | locus YER155C, strain BEM2 (second series), hits give low values 0.994 | locus YER155C, strain BEM2, hits give low values 0.999 | locus YER167W, strain BCK2, hits give low values 1.02 | locus YFR010W, strain ubp6, hits give low values 1 | locus YGL078C, strain dbp3, hits give low values 0.962 | locus YGL086W, strain mad1, hits give low values 0.996 | locus YGL167C, strain pmr1, hits give low values 0.995 | locus YGL173C, strain kem1, hits give low values 1.01 | locus YGL227W, strain vid30, hits give low values 0.992 | locus YGL240W, strain doc1, hits give low values 1.01 | locus YGL248W, strain PDE1, hits give low values 0.988 | locus YGL253W, strain hxk2, hits give low values 1.02 | locus YGR135W, strain pre9, hits give low values 0.948 | locus YGR252W, strain gcn5, hits give low values 0.91 | locus YHR013C, strain ard1, hits give low values 1.01 | locus YHR027C, strain rpn1, hits give low values 0.996 | locus YHR030C, strain SLT2, hits give low values 1.01 and 1 | locus YHR079C, strain IRE1 (second series), hits give low values 0.993 | locus YHR079C, strain IRE1, hits give low values 1 | locus YHR094C, strain hxt1, hits give low values 0.991 | locus YHR129C, strain ARP1, hits give low values 0.996 | locus YHR142W, strain chs7, hits give low values 0.993 | locus YHR200W, strain rpn10, hits give low values 0.985 | locus YIL066C, strain RNR3, hits give low values 0.998 | locus YIL073C, strain SPO22, hits give low values 1.01 | locus YIL125W, strain kgd1, hits give low values 0.975 | locus YIR030C, strain dcg1, hits give low values 0.988 | locus YJL092W, strain hpr5, hits give low values 1 | locus YJL095W, strain BCK1 (second series), hits give low values 1.01 | locus YJL095W, strain BCK1, hits give low values 0.978 and 1.02 | locus YJL115W, strain asf1, hits give low values 1.01 | locus YJL129C, strain trk1, hits give low values 0.986 | locus YJL134W, strain LCB3, hits give low values 1 | locus YJL154C, strain vps35, hits give low values 1.01 | locus YJL164C, strain tpk1, hits give low values 1.01 | locus YJL166W, strain qcr8, hits give low values 0.992 | locus YJL168C, strain set2, hits give low values 0.978 | locus YJL187C, strain SWE1 (second series), hits give low values 0.985 | locus YJL187C, strain SWE1, hits give low values 0.998 | locus YJR043C, strain POL32, hits give low values 1.01
